Targets with a hit are over-represented here; the source holds about 7,900 in all. About 0.6% of all pairs of compound and target were hits.
Tests used:
Assay in all cases: log2 fold change, soluble protein after heating vs DMSO (PISA); higher = thermal stabilisation; K562 cells, 10 uM, 30 min; active = over 0.2 and 3.5 SD of the protein, either way, in both replicates (recomputed)
ZC3H8 = ZC3H8 (UniProt Q8N5P1)
How it was run: (§1)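 Soluble protein was quantified by TMTpro 16plex LC-MS/MS after channel sums were equalised. It was obtained as the supernatant after 21,000xg for 90 min from pooled aliquots of K562 cells (2×10^6 cells/mL, 10 μM compound, 30 min) heated for 3 min across 48°C-58°C and extracted in PBS with 0.5% NP-40 at 4°C. Thermal stability values are relative to control samples and come from duplicates. They are given as log2 fold changes.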

ZC3HC1 = ZC3HC1 (UniProt Q86WB0)
Sequence of ZC3HC1 (Q86WB0 whole entry, looked up): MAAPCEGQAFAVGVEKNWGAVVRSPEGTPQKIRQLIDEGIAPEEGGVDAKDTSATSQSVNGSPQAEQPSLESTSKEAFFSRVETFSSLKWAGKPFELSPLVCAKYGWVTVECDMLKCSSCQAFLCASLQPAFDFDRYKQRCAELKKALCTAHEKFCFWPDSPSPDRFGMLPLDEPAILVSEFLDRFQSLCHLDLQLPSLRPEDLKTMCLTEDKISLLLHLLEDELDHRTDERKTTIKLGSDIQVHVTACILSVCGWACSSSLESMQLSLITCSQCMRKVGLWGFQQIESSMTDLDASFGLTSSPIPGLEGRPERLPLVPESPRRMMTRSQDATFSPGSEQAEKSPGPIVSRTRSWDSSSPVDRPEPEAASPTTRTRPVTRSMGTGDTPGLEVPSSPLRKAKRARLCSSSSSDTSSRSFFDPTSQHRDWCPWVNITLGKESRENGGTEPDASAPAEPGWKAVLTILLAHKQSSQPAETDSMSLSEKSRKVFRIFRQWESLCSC
How it was run: as §1

ZCCHC9 = ZCCHC9 (UniProt Q8N567)
Sequence of ZCCHC9 (Q8N567 whole entry, looked up): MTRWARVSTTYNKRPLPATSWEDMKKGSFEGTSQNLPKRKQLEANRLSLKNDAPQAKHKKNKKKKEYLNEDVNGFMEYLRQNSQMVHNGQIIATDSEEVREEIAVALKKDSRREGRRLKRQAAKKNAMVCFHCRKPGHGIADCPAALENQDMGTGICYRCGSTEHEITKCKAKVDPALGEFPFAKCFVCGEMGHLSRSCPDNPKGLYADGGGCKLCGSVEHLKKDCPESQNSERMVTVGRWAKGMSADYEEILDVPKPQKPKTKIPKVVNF
How it was run: as §1

ZDHHC17 = ZDHHC17 (UniProt Q8IUH5)
Sequence of ZDHHC17 (Q8IUH5 whole entry, looked up): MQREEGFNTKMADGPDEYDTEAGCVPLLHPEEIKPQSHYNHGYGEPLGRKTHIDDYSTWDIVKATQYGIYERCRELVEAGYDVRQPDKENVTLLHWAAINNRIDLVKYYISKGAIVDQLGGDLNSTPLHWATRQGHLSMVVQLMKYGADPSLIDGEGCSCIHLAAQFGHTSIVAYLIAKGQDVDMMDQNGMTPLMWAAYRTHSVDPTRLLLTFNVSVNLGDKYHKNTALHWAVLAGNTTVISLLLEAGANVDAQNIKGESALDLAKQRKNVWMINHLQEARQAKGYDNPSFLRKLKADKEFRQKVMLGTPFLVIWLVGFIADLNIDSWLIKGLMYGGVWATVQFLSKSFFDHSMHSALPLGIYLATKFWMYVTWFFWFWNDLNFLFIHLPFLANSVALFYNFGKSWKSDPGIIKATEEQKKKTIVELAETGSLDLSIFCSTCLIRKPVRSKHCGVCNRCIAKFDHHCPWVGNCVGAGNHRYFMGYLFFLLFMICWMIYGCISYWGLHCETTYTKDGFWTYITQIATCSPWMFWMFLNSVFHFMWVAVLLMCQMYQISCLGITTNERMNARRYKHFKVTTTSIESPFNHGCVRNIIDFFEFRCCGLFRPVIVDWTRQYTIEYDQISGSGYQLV
How it was run: as §1

ZDHHC20 = ZDHHC20 (UniProt Q5W0Z9)
Sequence of ZDHHC20 (Q5W0Z9 whole entry, looked up): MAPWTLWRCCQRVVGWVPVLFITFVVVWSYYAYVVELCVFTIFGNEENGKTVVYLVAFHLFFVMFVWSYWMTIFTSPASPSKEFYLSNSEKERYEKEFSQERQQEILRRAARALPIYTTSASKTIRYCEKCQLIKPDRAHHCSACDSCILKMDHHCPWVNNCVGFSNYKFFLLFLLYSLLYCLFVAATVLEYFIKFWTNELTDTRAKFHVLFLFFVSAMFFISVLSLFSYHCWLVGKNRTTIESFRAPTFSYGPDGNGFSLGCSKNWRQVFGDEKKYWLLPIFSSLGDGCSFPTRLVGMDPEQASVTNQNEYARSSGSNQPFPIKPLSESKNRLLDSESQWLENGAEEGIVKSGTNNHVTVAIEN
How it was run: as §1

ZDHHC5 = ZDHHC5 (UniProt Q9C0B5)
Sequence of ZDHHC5 (Q9C0B5 whole entry, looked up): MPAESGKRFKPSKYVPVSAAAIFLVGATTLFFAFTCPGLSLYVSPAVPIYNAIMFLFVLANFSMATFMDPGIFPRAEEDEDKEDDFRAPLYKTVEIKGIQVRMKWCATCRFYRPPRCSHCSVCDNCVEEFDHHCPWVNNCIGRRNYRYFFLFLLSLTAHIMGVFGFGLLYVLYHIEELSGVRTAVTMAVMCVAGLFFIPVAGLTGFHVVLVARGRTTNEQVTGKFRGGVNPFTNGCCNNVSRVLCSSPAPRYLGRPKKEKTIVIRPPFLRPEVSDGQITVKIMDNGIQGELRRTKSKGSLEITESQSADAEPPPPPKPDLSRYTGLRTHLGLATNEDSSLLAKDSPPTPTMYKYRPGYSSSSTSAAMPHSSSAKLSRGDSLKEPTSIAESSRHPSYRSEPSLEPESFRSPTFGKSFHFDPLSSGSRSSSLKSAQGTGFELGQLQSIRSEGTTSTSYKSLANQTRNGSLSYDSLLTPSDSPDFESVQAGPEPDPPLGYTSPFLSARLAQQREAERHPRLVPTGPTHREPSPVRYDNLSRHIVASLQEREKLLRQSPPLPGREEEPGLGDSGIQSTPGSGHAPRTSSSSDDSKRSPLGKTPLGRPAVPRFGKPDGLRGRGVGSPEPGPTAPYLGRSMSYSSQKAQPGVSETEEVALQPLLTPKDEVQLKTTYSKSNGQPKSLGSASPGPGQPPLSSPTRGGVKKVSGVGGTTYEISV
How it was run: as §1

ZDHHC7 isoform 2 = ZDHHC7 isoform 2 (UniProt Q9NXF8)
Sequence of ZDHHC7 isoform 2 (Q9NXF8 whole entry, looked up, canonical isoform): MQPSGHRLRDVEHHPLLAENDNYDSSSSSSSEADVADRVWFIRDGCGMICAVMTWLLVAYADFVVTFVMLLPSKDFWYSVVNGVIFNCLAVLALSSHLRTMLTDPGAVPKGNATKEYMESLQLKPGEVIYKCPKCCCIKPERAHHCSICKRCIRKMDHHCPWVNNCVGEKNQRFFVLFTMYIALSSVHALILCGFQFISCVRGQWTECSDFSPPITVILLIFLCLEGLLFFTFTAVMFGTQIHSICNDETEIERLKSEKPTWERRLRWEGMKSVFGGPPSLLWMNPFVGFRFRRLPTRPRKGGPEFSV
How it was run: as §1

ZDHHC6 = ZDHHC6 (UniProt Q9H6R6)
Sequence of ZDHHC6 (Q9H6R6 whole entry, looked up): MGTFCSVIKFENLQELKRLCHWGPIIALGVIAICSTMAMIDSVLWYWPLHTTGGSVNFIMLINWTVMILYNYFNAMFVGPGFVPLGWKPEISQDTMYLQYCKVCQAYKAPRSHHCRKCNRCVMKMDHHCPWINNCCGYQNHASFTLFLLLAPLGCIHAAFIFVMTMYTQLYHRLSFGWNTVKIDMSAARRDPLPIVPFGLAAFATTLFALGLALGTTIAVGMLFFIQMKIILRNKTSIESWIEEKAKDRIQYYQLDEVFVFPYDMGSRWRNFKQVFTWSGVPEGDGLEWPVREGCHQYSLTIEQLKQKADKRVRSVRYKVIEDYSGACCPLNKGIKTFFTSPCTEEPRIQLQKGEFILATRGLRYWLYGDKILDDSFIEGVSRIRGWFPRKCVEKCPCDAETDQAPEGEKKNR
How it was run: as §1

ZDHHC8 isoform 3 = ZDHHC8 isoform 3 (UniProt Q9ULC8)
Sequence of ZDHHC8 isoform 3 (Q9ULC8 whole entry, looked up, canonical isoform): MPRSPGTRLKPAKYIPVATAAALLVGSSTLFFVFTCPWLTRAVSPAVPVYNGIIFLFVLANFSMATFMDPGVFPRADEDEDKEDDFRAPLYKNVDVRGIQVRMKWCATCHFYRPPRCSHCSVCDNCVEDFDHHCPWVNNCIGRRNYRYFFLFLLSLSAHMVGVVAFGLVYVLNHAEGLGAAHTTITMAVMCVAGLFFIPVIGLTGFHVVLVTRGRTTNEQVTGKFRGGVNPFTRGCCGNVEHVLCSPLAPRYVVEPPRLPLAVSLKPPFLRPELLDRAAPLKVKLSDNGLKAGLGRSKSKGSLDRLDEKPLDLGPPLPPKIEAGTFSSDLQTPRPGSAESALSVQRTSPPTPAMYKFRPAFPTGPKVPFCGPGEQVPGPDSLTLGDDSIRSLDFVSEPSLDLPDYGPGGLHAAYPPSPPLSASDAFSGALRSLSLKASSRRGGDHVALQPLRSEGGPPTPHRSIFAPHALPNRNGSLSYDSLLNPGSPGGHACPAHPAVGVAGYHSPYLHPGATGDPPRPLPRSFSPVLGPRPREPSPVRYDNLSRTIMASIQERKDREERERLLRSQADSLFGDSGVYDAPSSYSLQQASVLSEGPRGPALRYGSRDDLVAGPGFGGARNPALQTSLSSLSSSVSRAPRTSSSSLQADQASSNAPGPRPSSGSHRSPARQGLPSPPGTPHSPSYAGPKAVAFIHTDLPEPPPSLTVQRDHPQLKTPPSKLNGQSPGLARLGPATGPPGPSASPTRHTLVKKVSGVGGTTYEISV
How it was run: as §1

Measured: log2 fold change

Sequence of ZC3H8 (Q8N5P1 whole entry, looked up): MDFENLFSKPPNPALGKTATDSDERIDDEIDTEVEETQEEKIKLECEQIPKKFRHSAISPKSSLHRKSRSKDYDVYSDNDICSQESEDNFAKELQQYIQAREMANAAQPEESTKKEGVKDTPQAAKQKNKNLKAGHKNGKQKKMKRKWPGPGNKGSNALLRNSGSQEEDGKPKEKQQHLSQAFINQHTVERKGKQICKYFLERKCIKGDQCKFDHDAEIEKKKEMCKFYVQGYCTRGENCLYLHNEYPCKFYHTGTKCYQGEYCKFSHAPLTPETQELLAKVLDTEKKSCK

C[C@@H](N)c1ccc(C(=O)Nc2ccnc3[nH]ccc23)cc1
inactive: ZC3H8 0.218 | ZC3HC1 -0.213 | ZCCHC9 0.359 | ZDHHC17 -0.03 | ZDHHC20 0.051 | ZDHHC5 0.006 | ZDHHC7 isoform 2 -0.065

Fc1ccc(Cl)cc1-c1nc(Nc2ccncc2)c2nccnc2n1
inactive: ZC3H8 -0.275 | ZC3HC1 0.128 | ZCCHC9 -0.378 | ZDHHC17 -0.006 | ZDHHC20 0.152 | ZDHHC5 -0.002 | ZDHHC6 -0.083 | ZDHHC7 isoform 2 0.093 | ZDHHC8 isoform 3 0.028

C[C@@H]1COCCN1c1cc(C2(S(C)(=O)=O)CC2)nc(-c2cccc3[nH]ccc23)n1
inactive: ZC3H8 -0.151 | ZC3HC1 0.119 | ZCCHC9 -0.381 | ZDHHC17 0.005 | ZDHHC20 0.131 | ZDHHC5 -0.011 | ZDHHC6 0.067 | ZDHHC7 isoform 2 -0.037 | ZDHHC8 isoform 3 0.284

CC(C)C[C@@H](C=O)NC(=O)[C@H](CC(C)C)NC(=O)[C@H](CC(C)C)NC(=O)OCc1ccccc1
inactive: ZC3H8 0.045 | ZC3HC1 -0.101 | ZCCHC9 0.305 | ZDHHC17 -0.057 | ZDHHC20 -0.153 | ZDHHC5 -0.029 | ZDHHC7 isoform 2 -0.069

CNC(=O)c1ccccc1Nc1nc(Nc2ccc(N3CCOCC3)cc2OC)ncc1Cl
inactive: ZC3H8 0.019 | ZC3HC1 0.067 | ZCCHC9 0.058 | ZDHHC17 0.146 | ZDHHC20 0 | ZDHHC5 0.006 | ZDHHC7 isoform 2 -0.016

CC(=O)c1cnc2ccc(-c3cc(Cl)c(O)c(Cl)c3)nc2c1N[C@H]1CC[C@H](CN(C)C)CC1
inactive: ZC3H8 0.006 | ZC3HC1 -0.165 | ZCCHC9 0.143 | ZDHHC17 -0.007 | ZDHHC20 0.026 | ZDHHC5 -0.049 | ZDHHC7 isoform 2 -0.017

Oc1cc(-c2nc(-c3ccccc3)[nH]c2-c2ccncc2)ccc1Cl
inactive: ZC3H8 -0.076 | ZC3HC1 0.024 | ZCCHC9 -0.271 | ZDHHC17 0.002 | ZDHHC20 -0.232 | ZDHHC5 0.01 | ZDHHC7 isoform 2 0.026

C/C(=N\NC(=O)c1cccc(S(=O)(=O)N2CCOCC2)c1)c1cc(Cl)ccc1O
inactive: ZC3H8 -0.128 | ZC3HC1 0.199 | ZCCHC9 -0.224 | ZDHHC17 -0.004 | ZDHHC20 -0.048 | ZDHHC5 0.003 | ZDHHC7 isoform 2 0.057

CS(=O)(=O)N1CCN(Cc2cc3nc(-c4cccc5[nH]ncc45)nc(N4CCOCC4)c3s2)CC1 [pictilisib]
inactive: ZC3H8 -0.007 | ZC3HC1 -0.003 | ZCCHC9 -0.004 | ZDHHC17 0.021 | ZDHHC20 0.066 | ZDHHC5 0.047 | ZDHHC6 -0.044 | ZDHHC7 isoform 2 0.089

CN1CC[C@H](c2c(O)cc(O)c3c(=O)cc(-c4ccccc4Cl)oc23)[C@H](O)C1 [alvocidib]
inactive: ZC3H8 0.189 | ZC3HC1 -0.318 | ZCCHC9 0.321 | ZDHHC17 -0.027 | ZDHHC20 -0.016 | ZDHHC5 -0.038 | ZDHHC7 isoform 2 0.077

CO[C@H]1C[C@@H]2CC[C@@H](C)[C@@](O)(O2)C(=O)C(=O)N2CCCC[C@H]2C(=O)O[C@H]([C@H](C)C[C@@H]2CC[C@H](n3cnnn3)[C@H](OC)C2)CC(=O)[C@H](C)/C=C(\C)[C@@H](O)[C@@H](OC)C(=O)[C@H](C)C[C@H](C)/C=C/C=C/C=C/1C [zotarolimus]
inactive: ZC3H8 0.029 | ZC3HC1 0.052 | ZCCHC9 -0.044 | ZDHHC17 0.039 | ZDHHC20 -0.15 | ZDHHC5 -0.085 | ZDHHC7 isoform 2 -0.245

COc1cc(C(=O)O)ccc1NC(=O)[C@@H]1N[C@@H](CC(C)(C)C)[C@](C#N)(c2ccc(Cl)cc2F)[C@H]1c1cccc(Cl)c1F [idasanutlin]
inactive: ZC3H8 0.109 | ZC3HC1 -0.012 | ZCCHC9 0.139 | ZDHHC17 -0.048 | ZDHHC20 -0.014 | ZDHHC5 -0.111 | ZDHHC7 isoform 2 -0.013

c1cn2cc(-c3ccc4cn[nH]c4c3)nc(Nc3ccc(N4CCOCC4)cc3)c2n1 [entospletinib]
inactive: ZC3H8 -0.034 | ZC3HC1 0.005 | ZCCHC9 0.168 | ZDHHC17 0.059 | ZDHHC20 -0.02 | ZDHHC5 0.071 | ZDHHC6 -0.058 | ZDHHC7 isoform 2 0.027

Cc1ccc(Sc2cncc3sc(C(N)=O)cc23)cc1
inactive: ZC3H8 -0.115 | ZC3HC1 0.053 | ZCCHC9 -0.109 | ZDHHC17 0.038 | ZDHHC20 0.014 | ZDHHC5 -0.011 | ZDHHC6 0.034 | ZDHHC7 isoform 2 -0.138

NC(=O)c1cnc(N[C@@H]2CCCC[C@@H]2N)nc1Nc1cccc(-n2nccn2)c1
inactive: ZC3H8 0.08 | ZC3HC1 -0.054 | ZCCHC9 0.049 | ZDHHC17 -0.003 | ZDHHC20 -0.001 | ZDHHC5 -0.01 | ZDHHC7 isoform 2 -0.064
